We go through 42 compounds from PubChem BioAssay AID602428 (Sanford-Burnham Center for Chemical Genomics, 2012).

One may read the inhibition as the drop in the measured response relative to a control, in per cent.

Screen size: about 2,500 compounds; about 980 (39%) were called active. These entries were drawn from the full list. A number with no mark means an inactive call.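 How the source made its calls: active means mean inhibition at 5 µM reaching about 45% (limit read from the data); inactive means the rest.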

A short description of the experiment: blockers of Gli reporter signaling – single concentration, luciferase luminescence, Sufu-KO-LIGHT cells, confirmation (AID 602428).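 Further: plate controls were DMSO-treated cells for no effect and wells lacking cells for full effect.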 Conditions: at 5 µM, hits give high values.
Regarding `Cc1ccsc1C(=O)OCC(=O)c1cc(C)n(CC2CCCO2)c1C` (configuration not stated), the inhibition was 85.5% (active).

On to `Cc1cccc(NS(=O)(=O)c2ccc(-c3cnc(C4CC4)o3)cc2)c1`, for which the inhibition is 36.7%.

Take `COc1cc(C(=O)OC2CCOC2=O)c([N+](=O)[O-])cc1OC` (configuration not stated): the inhibition is 7.05%.

`C=CCC1(CC=C)CCCN1C(=O)c1cc(COc2ccc(-n3cncn3)cc2)on1`: the inhibition was 78.5% (active).

For the compound `CCCC1=Nc2cc(C(=O)NCc3ccco3)ccc2Sc2ccccc21`, the inhibition is 31.8%.

Regarding `Cc1ccc(S(=O)(=O)N(Cc2cc3ccccc3[nH]c2=O)CC2CCCO2)cc1` (configuration not stated), the inhibition is 21.7%.

As for `Cc1cc(NC(=O)c2cccc(N3C(=O)CCC3=O)c2)no1`, the inhibition is 20.1%.

In the case of `COc1ccc(Cc2nnc(N/N=C/c3ccccc3O)[nH]c2=O)cc1OC`, the inhibition is 73.7% (active).

With `COc1cccc2cc(C(N)=O)/c(=N\NC(=O)c3ccccc3)oc12`, the inhibition was 23.9%.

As for `Cc1ccc(NC(=O)CN(C)CC(=O)Nc2cccc(F)c2)cc1[N+](=O)[O-]`, the inhibition is 67.8% (active).

In the case of `Cc1nn(C)c(Cl)c1CN1CCC(n2nccc2NC(=O)C2CCCC2)CC1`, the inhibition is 14%.

As for `COc1ccc2nc(SCC(=O)Nc3c(C)cc(C)cc3C)[nH]c2c1`, the inhibition was 23.1%.

For the compound `CCN(CC)CCNC(=O)c1ccc(NC(=O)c2cc(-c3ccncc3)nc3ccccc23)cc1`, the inhibition is 23%.

Turning to `Cc1ccc(-c2nc3c(cnn3-c3ccccc3)c(=O)o2)cc1`, the inhibition is 38.2%.

As for `COc1ccc(NS(=O)(=O)c2ccc(N3CCN(CCO)CC3)c([N+](=O)[O-])c2)cc1`, the inhibition is 45.5% (active).

Turning to `CC(=O)Nc1ccc(NC(=O)c2ccc3c(c2)C(=O)N(c2ccccc2C)C3=O)cc1`, the inhibition was 28.9%.

As to `CN(C)c1cc[n+](Cc2ccccc2)cc1`, the inhibition was 53% (active).

For the compound `CC(C)Oc1ccc(/C=N/NC(=O)c2nnn(-c3nonc3N)c2CN(C)C2CCCCC2)cc1`, the inhibition was 24.6%.

Take `COc1cc(C(=O)OC(C)C(=O)NCC2CCCCC2)cc(NC(=O)c2ccco2)c1OC` (configuration not stated): the inhibition is 13.1%.

On to `CNc1nnc(-c2ccco2)s1`, for which the inhibition was 23.3%.

`CCOc1cccc(/C=N/NC(=S)NCCN2CCOCC2)c1O`: the inhibition was 24.5%.

With `Cc1ccc(-c2nc(CSCC(=O)NC3CCN(Cc4ccccc4)CC3)c(C)o2)cc1`, the inhibition was 23.9%.

As for `CCN1/C(=C/C(=S)Nc2ccccc2)Sc2ccccc21`, the inhibition is 9.5%.

Turning to `CCC(Cc1ccccc1)NC(=O)C1CCCCC1` (configuration not stated), the inhibition is 6.07%.

Regarding `O=C(Nc1cc2c3c(c1)C1CCCC1CN3CC1CCCC21)c1ccc([N+](=O)[O-])cc1` (configuration not stated), the inhibition is 79% (active).

Take `COCCn1c(CN2CCC(Cc3ccccc3)CC2)nc2c1c(=O)n(C)c(=O)n2C`: the inhibition was 58.7% (active).

Regarding `CSc1ncccc1C(=O)Nc1nc2ccc(F)cc2s1`, the inhibition is 79.4% (active).

On to `CCCc1nc(N)nc2c1C(=O)CC(C)(C)C2`, for which the inhibition is 16.9%.

Turning to `O=C(O)CCCn1cc(NC(=O)COc2cccc(Cl)c2)cn1`, the inhibition was 12.9%.

As for `CC(=O)/C(=N\Nc1ccc(Cl)cc1Cl)Sc1cccc2cccnc12`, the inhibition is 57.7% (active).

On to `CC1(C)CC2CC(C)(CN2c2ncnc3ccc(Br)cc23)C1` (configuration not stated), for which the inhibition is 41.5%.

`CNc1ccc(SC#N)cc1`: the inhibition is 13.2%.

In the case of `COc1ccccc1/C=C/CN1CCC(CO)(Cc2ccccc2)CC1`, the inhibition is 12.3%.

Turning to `c1c2c(cc3sc(N4CCCCC4)nc13)OCCO2`, the inhibition was 34.5%.

As to `O=C(Nc1ccnn1C1CCN(C/C=C/c2ccc(F)cc2)CC1)C1CCCC1`, the inhibition was 21.9%.

For the compound `CN(c1ccc2nc3ccccc3c(=O)n2n1)C1CCCCC1`, the inhibition was 79.3% (active).

`CCc1ccc(C2C(C#N)=C(N)N(N3CCOCC3)C3=C2C(=O)CC(C)(C)C3)s1` (configuration not stated): the inhibition is 7.97%.

Consider `CCC1CCCCN1CCCNC(=O)Cn1nc(-c2ccccc2)ccc1=O` (configuration not stated), for which the inhibition was 13.3%.

Take `CCN(CC(=O)Nc1cc(Cl)ccc1C)C(=O)CSCc1ccc(C)cc1`: the inhibition was 28.9%.

On to `NC(N)=Nc1nc(-c2ccccc2)c2cc(Cl)ccc2n1`, for which the inhibition was 31.6%.

For `COc1ccc(NS(=O)(=O)c2ccc(NC(C)=O)cc2)cc1OC`, the inhibition was 51.5% (active).

For `COc1ccc(C(=O)NC2CCCc3c2cnn3-c2cccc(C)c2C)c(OC)n1` (configuration not stated), the inhibition was 51.3% (active).
